HT1080 IDH1KD tx: HT-1080 IDH1 knockdown cell toxicity (counter line). HT-1080 IDH1 knockdown viability, ATP luminescence, 48 h. Potency, µM (doses to about 46.1 µM), inactives show top-dose activity, negative = toxicity, most hits filed as cytotoxic. 2% of 360,000 active. AID 686971;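 note: potency is the fitted concentration of half-maximal effect; 0% = DMSO wells and -100% = cell-free medium wells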
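After a 2 h attachment period, IDH1KD HT-1080 cells took pin-transferred compound for 48 h at 37 °C; ATP-based luminescence after 10 min room-temperature reagent incubation reported viability.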
DT40 TDP1 no CPT: qHTS for Inhibitors of human tyrosyl-DNA phosphodiesterase 1 (TDP1): qHTS in cells in absence of CPT | Potency, µM (top dose mostly 46.2 µM), without a hit: top-dose activity change, negative = growth inhibition, usual class: inhibitors | 15% of 420,000 active | DT40 Tdp1-/- hTDP1 cells, no CPT, ATP luminescence, 48 h | AID 686978, 2013; note: potency is the fitted concentration of half-maximal effect; nearly all actives have a fitted effect of over 55% in size
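Camptothecin absent (DMSO only). Human TDP1-complemented DT40 knockout cells, 400 cells/well, 37 °C for minimum 48 hr; ATP measured via CellTiter-Glo, 30 min dark incubation, luminescence.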
12-LOX inh: ALOX12 (human) lipoxygenase inhibition. Potency, µM (titrated, usually from 108 µM), without a hit: at the highest dose activity change, negative = inhibition, actives largely listed as inhibitors. purified 12hLO, xylenol orange hydroperoxide absorbance. 1.1% of 580,000 active. AID 1671190; note: potency is the fitted concentration of half-maximal effect
Target sequence (P18054 whole entry, looked up): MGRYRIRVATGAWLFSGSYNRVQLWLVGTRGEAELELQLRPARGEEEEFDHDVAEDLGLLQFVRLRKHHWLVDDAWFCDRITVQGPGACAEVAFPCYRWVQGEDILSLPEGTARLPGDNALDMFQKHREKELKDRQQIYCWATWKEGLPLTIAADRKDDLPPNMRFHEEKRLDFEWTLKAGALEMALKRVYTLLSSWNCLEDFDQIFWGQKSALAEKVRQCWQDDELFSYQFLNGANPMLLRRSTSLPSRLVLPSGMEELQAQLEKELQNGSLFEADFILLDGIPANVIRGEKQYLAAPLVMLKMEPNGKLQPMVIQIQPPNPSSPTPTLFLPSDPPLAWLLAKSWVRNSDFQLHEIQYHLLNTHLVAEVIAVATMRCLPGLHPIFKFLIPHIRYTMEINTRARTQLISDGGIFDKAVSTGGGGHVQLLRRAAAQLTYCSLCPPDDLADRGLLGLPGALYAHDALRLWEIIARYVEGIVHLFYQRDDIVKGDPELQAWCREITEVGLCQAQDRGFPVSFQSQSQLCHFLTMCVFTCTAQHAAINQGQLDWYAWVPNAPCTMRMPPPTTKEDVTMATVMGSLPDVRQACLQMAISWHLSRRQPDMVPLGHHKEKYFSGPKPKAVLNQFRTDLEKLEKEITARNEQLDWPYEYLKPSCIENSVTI
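Hydroperoxide product was detected by ferrous iron/xylenol orange as the 573 to 405 nm absorbance ratio. Arachidonic acid at 40 uM (final) was turned over for 30 min at room temperature by 150 nM human 12hLO, pH 7.0 Hepes buffer, after 15 min compound preincubation.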
HT1080NT lethal: kills 2HG-producing HT-1080-NT fibrosarcoma cells | HT-1080-NT fibrosarcoma viability, CellTiter-Glo ATP luminescence, 48 h | Potency, µM (series often up to 46.1 µM), without a hit: top-dose activity, negative = less viability, most hits filed as cytotoxic | 1.6% of 360,000 active;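 note: NT is the 2HG producing partner of a matched IDH1 knockdown line; potency is the fitted concentration of half-maximal effect; 0% = DMSO-treated cells and -100% = media-only wells without cells; nearly all actives have a fitted effect of over 55% in size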
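HT-1080-NT; 750 cells/well; 5% FBS RPMI; 48 h compound, 37 degrees C; CellTiter-Glo luminescence; curve fitting and curve-class assignment.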
IL1B secr inh: inhibitors of inflammasome signaling (IL-1 beta secretion). THP-1 LPS/ATP IL-1B secretion, AlphaLISA, 16 h; stronger effect = lower value. activity change, % at 57.5 µM. 4.7% of 360,000 active; in the data active = activity change below about -50%; inconclusive = mostly about -30% to -49%
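THP-1 cells pretreated 1 hr with compounds (up to 57.5 uM final), then stimulated with LPS (250 ng/mL final) plus ATP (1.25 mM final); secreted IL-1B measured by AlphaLISA after 16 hr, decreased signal indicating inhibition.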
DT40 TDP1 CPT: growth inhibition of DT40 Tdp1-/-;hTDP1 cells with camptothecin (screen for TDP1 inhibitors). chicken DT40 Tdp1-/-;hTDP1 cells + 20 nM CPT, ATP luminescence, 48 h. Potency, µM (series often up to 46.2 µM), for the others: at the top dose activity change, negative = growth inhibition, most hits filed as inhibitors. 12% of 420,000 active. AID 686979; note: potency is the fitted concentration of half-maximal effect; nearly all actives have a fitted effect of over 55% in size
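Chicken DT40 Tdp1-/- cells complemented with human TDP1, 400 cells/well, exposed to compounds plus 20 nM camptothecin for at least 48 h at 37 C; viability read as ATP content by CellTiter-Glo luminescence.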
* hit, by the source's call; ? = inconclusive; . = no result given; [ ] = dose if it differs, or a comment. Shown is part of a subset that was picked to be rich in hits. Unless noted, calls come from the whole dose curve; as a rule, active = well fitted curve in the direction sought with a large enough effect; inconclusive = small, poorly fitted or top-dose-only effect, or another doubt; inactive = no such curve, though single readings can be large; an effect the other way counts as inactive or inconclusive. Unless noted, % is set by controls: 0 for no effect and ±100 for the full control effect.

SMILES	HT1080 IDH1KD tx	DT40 TDP1 no CPT	12-LOX inh	HT1080NT lethal	IL1B secr inh	DT40 TDP1 CPT
Cc1ccccc1-n1c(/C=C/c2ccccn2)nc2ccccc2c1=O	-5%	23µM*	26%	-26%	-53*	18µM*
CC=C(C)C(=O)O[C@H]1C(C)=C2[C@@H]3OC(=O)[C@@](C)(O)[C@@]3(O)[C@@H](OC(=O)CCC)C[C@](C)(OC(C)=O)[C@@H]2[C@@H]1OC(=O)CCCCCCC	.	0.12µM*	?	.	.	0.21µM*
C=CCOc1cccc(CNCCc2ccccc2)c1	.	.	-14%	.	.	.
O=C(c1cccc(Cl)c1)C1CCCN(Cc2cccc3cnccc23)C1 (configuration not stated)	?	21µM*	2%	9.2µM*	-16	?
CCN(CC)C(=O)c1ccc(NC(=O)c2cc3ccc(OC)cc3nc2C)cc1	.	.	-10%	.	.	.
CC(C)CCCn1c(O)c(/C=C2/C=CC=N2)c(=O)[nH]c1=O	16µM*	5.2µM*	-8%	18µM*	-18	5.8µM*
CC(C)NC(=O)C(C)Cl (configuration not stated)	.	.	-29%	.	.	.
CCCSc1ncc(Cl)c(C(=O)N(Cc2ccccc2)c2ccc(OC)cc2)n1	.	4.6µM*	-22%	.	.	7.3µM*
CCC(=O)c1ccc(OCC(=O)N2CCN(CC(=O)Nc3ccccc3C(F)(F)F)CC2)cc1	-11%	15µM*	-17%	-18%	10	?
O=C(Nc1cccc2ccccc12)N1Cc2ccccc2-n2nncc2C1	5%	?	0%	1%	25	-27%
COc1ccc(-c2ccc3c(c2)CN(c2cccc(Cl)c2)Cc2cnnn2-3)cc1	-16%	?	18µM*	10%	-3	?
CC1=C(C(=O)O)N2C(=O)C(NC(=O)CCCC(=O)O)C2SC1 (configuration not stated)	11%	8%	28µM*	10%	-25	4%
O[C@H]1[C@H](NC2CCOCC2)[C@@H](C2CCCCC2)C[C@H]1O	.	.	-3%[176 µM]	.	.	.
Cn1nccc1CN1CCCC2(CC(c3ccccn3)=NO2)C1 (configuration not stated)	.	.	26%[176 µM]	.	.	.
Cc1c(C(=O)Cn2cnc3ccccc32)c2ccccc2n1C	.	.	38%	.	.	.
CCc1cnc(N2CCC3(CC2)C(=O)Nc2cc(Oc4ccccc4)c(OC)cc23)nc1	.	.	-12%[176 µM]	.	.	.
O=C(Cc1ccc(N(CCCl)CCCl)cc1)NC(Cc1ccc(Cl)cc1)C(=O)O (configuration not stated)	9%	?	-33%	15%	0	?
CCOc1ccc(CNCCc2ccc3c(c2)OCO3)cc1	-20%	?	?	-27%	-19	1%
CCNC(=O)NC(=O)COC(=O)c1cn(C)c2ccccc12	.	.	42%	.	.	.
COc1ccc(C(=O)N2CCC3(CC2)c2nccn2-c2ccccc2CN3C)c(OC)n1	.	.	-7%	.	.	.
CC(=O)N1N=C(c2c(O)n(C)c(=O)n(C)c2=O)CC1c1ccccc1 (configuration not stated)	?	15µM*	-11%	-23%	77	?
C[C@@H]1CC[C@@]2(NC1)O[C@H]1C[C@H]3[C@@H]4CC=C5C[C@@H](O)CC[C@]5(C)[C@H]4CC[C@]3(C)[C@H]1[C@@H]2C	12%	7%	.	-1%	22	0%
COc1ccc(NC(=S)NC(NC(=O)CF)C(Cl)(Cl)Cl)cc1[N+](=O)[O-] (configuration not stated)	0%	4%	?	-6%	-15	4%
CC(C)NCC(O)c1ccc([N+](=O)[O-])cc1 (configuration not stated)	.	-11%	1%	.	.	1%
O=C1c2cc([N+](=O)[O-])ccc2-c2ncccc21	-2%	?	38%	-8%	5	?
SMILES	HT1080 IDH1KD tx	DT40 TDP1 no CPT	12-LOX inh	HT1080NT lethal	IL1B secr inh	DT40 TDP1 CPT
O=c1c2ccccc2nc(/C=C/c2ccccc2)n1-c1ccc(O)cc1	?	23µM*	8%	?	?	?
O=c1[nH]c2ccccc2n1C1CCN(C(c2cccc3ccccc23)c2nnnn2Cc2ccccc2)CC1 (configuration not stated)	?	8.2µM*	-9%	?	?	12µM*
CCN1CCN(C(=O)Cc2c[nH]c3ccccc23)CC1	.	.	-8%	.	.	.
Cc1cc(N2C(=O)CC(N3CCC(n4c(=O)[nH]c5ccccc54)CC3)C2=O)no1 (configuration not stated)	16%	?	?	23%	0	?
COc1ccccc1N1CCN(C[C@H]2CN3CC[C@H]2C[C@@H]3CNC(=O)c2ccc3c(c2)OCO3)CC1	.	.	7%	.	.	.
CNC(C)CCC=C(C)C (configuration not stated)	.	15µM*	.	.	.	?
CCOc1ccc(NC(=O)CSc2oc(-c3ccccc3)nc2S(=O)(=O)c2ccc(Cl)cc2)cc1	.	21µM*	?	.	.	7.3µM*
O=c1c2ccccc2nc(/C=C/c2cccc3ccccc23)n1-c1ccc(Cl)cc1	.	26µM*	-13%	.	.	21µM*
Cc1[nH]n(-c2ccccc2)c(=O)c1C(C[N+](=O)[O-])c1ccccc1Cl (configuration not stated)	-6%	29µM*	-13%	-9%	14	21µM*
O=C(Cc1c[nH]c2ccccc12)N1CCN(CC(=O)N2CCCC2)CC1	.	.	16%	.	.	.
CCOc1ccccc1CNCCc1ccc2c(c1)OCO2	-13%	?	-50%	-11%	-60*	?
CCOc1ccc(-c2c(C)n(-c3ccc(OCC)cc3)c3[n+]2CCCCC3)cc1	?	0.16µM*	167%	15µM*	-92*	0.21µM*
Cc1ncc2c(n1)C[C@@H]1CC[C@H]2N1C(=O)c1sccc1C	.	.	-2%	.	.	.
CC1(C)CC2CC(C)(CN2c2ncnc3ccccc23)C1 (configuration not stated)	?	9.2µM*	16%	?	-82*	8.2µM*
CCC(=O)O[C@](Cc1ccccc1)(c1ccccc1)[C@H](C)CN(C)C	.	38µM*	.	.	.	43µM*
